From PubChem BioAssay
HepG2 viability: counter-screen for TGF-b inhibitors: cytotoxicity in HepG2 cells. AID 588856. 410,000 compounds, 0.76% hits. Potency, µM (top dose mostly 46.1 µM), actives largely listed as cytotoxic. HepG2 CAGA-GFP viability, ATP luminescence, 18 h
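HepG2 CAGA-GFP cells (1000/well, DMEM with 1% FBS) received compound, then TGF-beta at 500 pg/mL final, and were incubated 18 hours at 37 degrees C. Viability was read by CellTiter-Glo luminescence. Media-only wells were set as complete cell-killing and DMSO as no toxicity.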
TGFb SMAD3 inh: inhibitors of TGF-b signaling; HepG2 CAGA-GFP TGF-b/SMAD3 reporter, GFP fluorescence, 18 h; TGF-beta stimulated, 500 pg/mL final; 410,000 compounds, 1.2% hits; Potency, µM (series often up to 46.1 µM), most hits filed as inhibitors; also: nearly all actives have a fitted effect of over 65% in size
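HEPG2 CAGA-GFP reporter cells (1000/well, DMEM with 1% FBS) received compounds, then recombinant TGF-beta at 500 pg/mL final for 18 hours at 37 degrees C. Per-cell GFP summed per well was normalised to unstimulated and stimulated DMSO controls before curve fitting.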
KB-3-1 tox: KB-3-1 parental cell cytotoxicity; KB-3-1 viability, CellTiter-Glo ATP luminescence, 72 h; Potency, µM (doses to about 46.1 µM), usual class: cytotoxic; AID 1347075; 400,000 compounds, 1.4% hits; also: nearly all actives have a fitted effect of over 60% in size
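72 h, 37 °C compound treatment of KB-3-1 parental cells; CellTiter-Glo added, 10 min, luminescence read. Data corrected against DMSO-only plates and normalized before curve fitting.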
HT1080NT lethal: kills 2HG-producing HT-1080-NT fibrosarcoma cells; 360,000 compounds, 1.6% hits; HT-1080-NT fibrosarcoma viability, CellTiter-Glo ATP luminescence, 48 h; AID 686970; Potency, µM (highest dose often 46.1 µM), most hits filed as cytotoxic;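 also: NT is the 2HG producing partner of a matched IDH1 knockdown line; nearly all actives have a fitted effect of over 55% in size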
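Viability of the 2HG-overproducing fibrosarcoma line after 48 hours of compound exposure at 37 degrees C was determined by luminescence with CellTiter-Glo, and concentration-effect curves were then fitted and categorized.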
KB-V1 cytotox: kills drug-selected multidrug resistant KB-V1 cells; KB-V1 MDR cells viability, CellTiter-Glo, 72 h; Potency, µM (highest dose often 46.1 µM), usual class: cytotoxic; 400,000 compounds, 3.4% hits; AID 1347076; also: nearly all actives have a fitted effect of over 60% in size
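KB-V1, DMEM (no phenol red) + 10% FBS; cpd pin-transferred, titration series; 72 h, 37 degrees C; CellTiter-Glo, luminescence. Data normalized, curve-fit.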
HT1080 IDH1KD tx: HT-1080 IDH1 knockdown cell toxicity (counter line); HT-1080 IDH1 knockdown viability, ATP luminescence, 48 h; Potency, µM (highest dose often 46.1 µM), hits mostly cytotoxic; 360,000 compounds, 2% hits
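Viability of IDH1-knockdown HT-1080 fibrosarcoma cells was assessed by CellTiter-Glo after 48 h at 37 °C with titrated compound; concentration-effect curves were classified by fit quality and response size.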
Hits are given with their value; i = inactive; ? = inconclusive; nt = not tested or not shown; ! = repeats disagree. Most compounds without a hit are left out; they make up all but 6.6% or so of the library. Calls follow the shape of the dose curve; as a rule, active = well fitted curve in the direction sought with a large enough effect; inconclusive = small, poorly fitted or top-dose-only effect, or another doubt; inactive = no such curve, though single readings can be large; an effect the other way counts as inactive or inconclusive.

SMILES	HepG2 viability	TGFb SMAD3 inh	KB-3-1 tox	HT1080NT lethal	KB-V1 cytotox	HT1080 IDH1KD tx
COc1ccc(N2C(=O)CSC23C(=O)N(CC(=O)NC2CCCCC2)c2ccccc23)cc1 (centres undefined)	i	i	nt	nt	nt	nt
O=C(c1ccccc1)c1c2c(cc3sc4ccccc4[n+]13)-c1cccc3cccc-2c13	i	i	21µM	?	?	?
Oc1c(I)cc(I)c2cccnc12	i	i	i	3.7µM	?	?
CCCCn1c(SCC(=O)Nc2ccc(OCC)cc2)nc2ccsc2c1=O	i	?	nt	nt	nt	nt
O=C(Cc1ccc(Cl)cc1)NCCc1c[nH]c2ccccc12	i	i	i	i	i	i
CCOC(=O)C1CCCN(C(=O)c2cc(-c3ccc(C)cc3)on2)C1 (centres undefined)	i	i	i	i	i	i
O=C(Nc1ccc(OCc2cc(=O)n3ccccc3n2)cc1)c1ccccc1Cl	i	i	nt	nt	nt	nt
CCOC(=O)Cc1csc(NC(=O)Nc2ccc(C)cc2)n1	i	i	i	7.31µM	i	i
CCOC(=O)[C@]12CCCC=C1N(CCc1ccc(OC)c(OC)c1)C(=O)[C@H](CC(=O)NCc1ccc(C)o1)C2	nt	nt	i	i	?	i
Cc1cc(NC(=O)CSc2nc(C(C)C)nc3c2c(=O)n(C)c(=O)n3C)no1	i	i	i	i	?	i
Cc1cc(-c2csc(NC(=O)c3cccc(S(=O)(=O)N(C)C)c3)n2)c(C)n1-c1ccccc1	i	i	i	i	i	i
Cc1cccc(Nc2nc(-c3ccccc3)c(C(=O)Nc3cccnc3)s2)c1	i	?	?	?	?	?
CC1=C(C(=O)Nc2ccccc2F)C(c2ccsc2)C2=C(CC(C)(C)CC2=O)N1 (centres undefined)	i	i	?	?	i	?
O=C(O)/C=C/c1ccc([N+](=O)[O-])o1	i	i	i	i	i	i
Cc1ccccc1CSCC(=O)c1c(N)n(C)c(=O)n(C)c1=O	i	i	i	i	i	i
Cc1ccc(NS(=O)(=O)c2ccc3c(c2)N(C)C(=O)CO3)cc1C	nt	nt	i	nt	i	nt
O=C(NCC1CCCCC1)C1CCN(C(=O)NC2CCCCC2)CC1	i	i	i	i	16µM	i
O=[N+]([O-])c1ccc(N2CCOCC2)cc1NC(c1ccccc1)c1ccccc1	i	i	i	i	16µM	i
Cc1ccc(S(=O)(=O)NC(=O)C2(C)CCN2C(=O)Cc2ccc(Cl)cc2Cl)nc1 (centres undefined)	i	i	i	?	i	?
Cc1ccc(C)c(N2CCN(C(=O)c3cc4c(=O)n(Cc5ccccc5)ccc4nc3C)CC2)c1	i	10µM	i	nt	i	nt
O=C1/C(=N\S(=O)(=O)c2cccs2)C([n+]2cccc(Cc3ccccc3)c2)=C([O-])c2ccccc21	2.8µM	?	?	5.2µM	i	5.8µM
Cc1ccc(C)c(CN2C(=O)c3ccccc3S(=O)(=O)c3ccc(C(=O)N4CCN(c5ccccc5)CC4)cc32)c1	i	nt	nt	nt	nt	nt
CN(C)CC1CCC/C(=C\c2ccc(OC(=O)c3ccc(Cl)cc3)cc2)C1=O (centres undefined)	i	?	?	?	21µM	2.9µM
O=C(CSCc1ccccc1)N/N=C/c1ccc(OCC(=O)N2CCCCC2)cc1	i	i	i	i	21µM	i
CCCN1C=CC(=C2C(=O)c3ccccc3C2=O)C=C1	7.08µM	i	?	5.62µM	2.91µM	11.2µM
SMILES	HepG2 viability	TGFb SMAD3 inh	KB-3-1 tox	HT1080NT lethal	KB-V1 cytotox	HT1080 IDH1KD tx
Clc1ccccc1-c1nnc2sc(C3COc4ccccc4O3)nn12 (centres undefined)	i	i	i	i	16µM	?
O=C(OCC(=O)N1CCN(C(=O)c2ccco2)CC1)c1cc(-c2ccc(Cl)c(Cl)c2Cl)nc2ccccc12	i	?	?	i	21µM	?
Cc1oc(-c2ccc(C(=O)NCc3ccccc3F)cc2)nc1COc1ccccc1	i	i	i	nt	?	nt
CCc1ccccc1N(C)C(=O)CCc1nc(-c2ccc(C)cc2)no1	i	i	i	i	18µM	i
CCc1ccccc1NS(=O)(=O)c1ccc2c(c1)CCCN2C(=O)C1CCC1	i	?	?	nt	?	nt
Cc1ccc(NC2=NC3(CCCC3)N=C(N)N2)c(C)c1	i	i	4.1µM	18µM	i	16µM
O=C1CCN(CCc2ccccc2)CCN1C(CSc1ccc(Br)cc1)c1ccccc1 (centres undefined)	i	i	nt	nt	nt	nt
Cc1cc(-c2ccc(C(C)C)c(S(=O)(=O)N3CCC(C)CC3)c2)on1	i	?	20.6µM	?	i	?
Cc1nn(Cc2ccc(C(=O)Nc3ccccc3C(F)(F)F)o2)c(C)c1Br	i	?	?	i	i	i
Cc1ccc(NC(=O)/C=C\C(=O)N(c2ccc(C(C)C)cc2)C(C(=O)NCc2ccco2)c2ccc(F)cc2)cc1 (centres undefined)	i	6.3µM	nt	nt	nt	nt
Cc1ccc(CNS(=O)(=O)c2ccc3[nH]c4c(c3c2)CCCC4)cc1	i	?	i	nt	i	nt
O=C(CC12CC3CC(C1)CC(CC(=O)N1CCCC1)(C3)C2)N1CCCC1	i	i	i	i	14.6µM	i
O=S1(=O)CCC(NC(=S)SCCOc2ccccc2)C1 (centres undefined)	i	20µM	i	i	i	i
CSCCC(NS(=O)(=O)c1ccc(Cl)cc1)C(=O)N1CCN(c2ccccc2)CC1 (centres undefined)	i	i	i	i	14.6µM	i
CC(=O)Nc1cccc(-c2ccnc3c2CC(C)(C(=O)NCC2CC2)O3)c1 (centres undefined)	i	i	12µM	nt	i	nt
O=C(CCOc1ccccc1)N1CCN(S(=O)(=O)c2ccccc2F)CC1	i	?	i	i	20.6µM	i
Nc1nc2ncccn2c1-c1ccc(F)cc1	nt	nt	i	i	i	i
CCOC(=O)CNC(=O)N1CCN(S(=O)(=O)c2ccc3c(ccn3C)c2)CC1	i	i	i	nt	i	nt
Oc1c(Cl)cc(Cl)c2cccnc12	i	?	?	?	i	21µM
CSc1ncc(C(=O)NCc2ccc(F)cc2)c(-c2ccccc2)n1	i	i	i	nt	i	nt
O=C(COCc1cc(-c2cccs2)on1)N1CCN(c2ccccc2)CC1	i	i	i	nt	i	nt
OC(c1ccc(F)cc1)c1ncc(-c2ccc(Oc3ccccc3)cc2)[nH]1 (centres undefined)	16µM	?	i	?	i	?
CC(C)(C)SCCNC(=O)c1ccccc1	i	i	i	i	i	i
Cc1ccc(-c2ccc(=O)n(Cc3cccc(Br)c3)n2)cc1	i	i	?	i	16µM	i
